Conditions in all cases: modulator concentration 10 µM
Assay [1] concerns RAW-Dual (murine macrophage reporter line). The assay is described as follows: NF-kB reporter (SEAP) activity fold change vs agonist alone; higher = enhanced NF-kB activity. In a few lines: (§1)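 RAW-Dual murine macrophage reporter cells were plated at 50 000 per well in 384-well plates, pin-transferred compound to 10 μM final, and pre-incubated for 1 hour at 37 °C before a PRR agonist was added and the cells incubated overnight. NF-κB activity was read from supernatant SEAP with QUANTI-Blue at 620 nm absorbance, and IRF activity from Lucia luciferase with QUANTI-Luc by luminescence. Each signal was expressed as fold change by dividing by the mean agonist-only control on the same plate. Two replicate plates were averaged, with errors obtained by propagation.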

Assay [2] shares this test system. Briefly: IRF reporter (Lucia luciferase) activity fold change vs agonist alone; higher = enhanced IRF activity. In a few lines: as §1
The test system is the same in assay [3]. Briefly: viability score (confluency relative to resting cells, overnight) (fraction); higher = more viable, active = viable (0.7 or more). An outline of the steps:
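A compound met the cutoff when both of two confluency masks exceeded 70% of resting cells. Those masks were made with IncuCyte software from IncuCyte images of RAW-Dual macrophages treated overnight at 10 μM final. This is the basis of the viability score, which is confluency relative to resting cells.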

Setting [4] is: agonist: CpG ODN 1826 0.5 ug/mL.

Results on twelve molecules are retold here after the supplement of paper PMC10646978.

± gives the standard deviation.

`CCOC(=O)CC(C(=O)OCC)P(=O)(c1ccccc1)c1ccccc1` (centres undefined): the values for the NF-kB reporter in assay [1] (setting [4]), in assay [1] (agonist: LPS 0.1 ug/mL) and in assay [1] (agonist: MPLA […]) were 0.85 ± 0.048, 0.943 ± 0.086 and 1.02 ± 0.14, respectively. The values for the IRF reporter in assay [2] (agonist: 3'3'-cGAMP 10 ug/mL), in assay [2] (agonist: LPS 0.1 ug/mL) and in assay [2] (agonist: MPLA […]) were 0.993 ± 0.061, 1.17 ± 0.095 and 1.15 ± 0.23, respectively. Moreover, the viability score in assay [3] is 1.01 (active).

With `Cc1ccc(C2=NN3C(=N)C(=Cc4c[nH]c5ccccc45)C(=O)N=C3S2)cc1`, the NF-kB reporter in assay [1] (setting [4]) was determined as 0.997 ± 0.079; in assay [1] (agonist: LPS 0.1 ug/mL), 1.03 ± 0.065; in assay [1] (agonist: MPLA […]), 0.932 ± 0.058. The IRF reporter was determined as 0.974 ± 0.024 in assay [2] (agonist: 3'3'-cGAMP 10 ug/mL), 1.38 ± 0.2 in assay [2] (agonist: LPS 0.1 ug/mL) and 1.12 ± 0.21 in assay [2] (agonist: MPLA […]). In assay [3], the viability score was 1.01 (active).

`CC1(C)Cc2ccccc2C(=C(C#N)C#N)N1`: the NF-kB reporter in assay [1] (setting [4]) came to 1.01 ± 0.08; in assay [1] (agonist: LPS 0.1 ug/mL), 0.912 ± 0.068; in assay [1] (agonist: MPLA […]), 1.06 ± 0.1. Further, the IRF reporter stood at 1.03 ± 0.041 in assay [2] (agonist: 3'3'-cGAMP 10 ug/mL), 1.33 ± 0.2 in assay [2] (agonist: LPS 0.1 ug/mL) and 1.5 ± 0.34 in assay [2] (agonist: MPLA […]). For the same molecule, in assay [3], the viability score is 1.01 (active).

For `COc1cc(/C=C/C(=O)/C=C(O)/C=C/c2ccc(O)c(OC)c2)ccc1O`, the NF-kB reporter in assay [1] (setting [4]) is 0.662 ± 0.16; in assay [1] (agonist: LPS 0.1 ug/mL), 1.14 ± 0.32; in assay [1] (agonist: MPLA […]) it was 2.02 ± 0.15. The results for the IRF reporter in assay [2] (agonist: 3'3'-cGAMP 10 ug/mL), in assay [2] (agonist: LPS 0.1 ug/mL) and in assay [2] (agonist: MPLA […]) were 0.0871 ± 0.0028, 0.279 ± 0.091 and 0.517 ± 0.041, respectively. Further, in assay [3], the viability score was 0.272 (inactive).

Turning to `O=[N+]([O-])c1ccc2nc(Cl)sc2c1`, the NF-kB reporter was 1.71 ± 0.13 in assay [1] (setting [4]), 0.49 ± 0.039 in assay [1] (agonist: LPS 0.1 ug/mL) and 0.338 ± 0.032 in assay [1] (agonist: MPLA […]). Moreover, the IRF reporter in assay [2] (agonist: 3'3'-cGAMP 10 ug/mL) is 0.159 ± 0.02; in assay [2] (agonist: LPS 0.1 ug/mL) it was 0.223 ± 0.083; in assay [2] (agonist: MPLA […]), 0.0921 ± 0.025. Moreover, in assay [3], the viability score is 0.638 (inactive).

With `CCCC(CCC)C(N)=O`, the values for the NF-kB reporter in assay [1] (setting [4]), in assay [1] (agonist: LPS 0.1 ug/mL) and in assay [1] (agonist: MPLA […]) were 1.09 ± 0.093, 0.95 ± 0.083 and 0.999 ± 0.023, respectively. In addition, the IRF reporter was 1.08 ± 0.17 in assay [2] (agonist: 3'3'-cGAMP 10 ug/mL), 1.04 ± 0.12 in assay [2] (agonist: LPS 0.1 ug/mL) and 0.983 ± 0.19 in assay [2] (agonist: MPLA […]). The viability score in assay [3] is 0.996 (active).

Turning to `Cc1cc(N2CCCC2)nc(Nc2ccc(NC(=O)CC(C)C)cc2)n1`, the NF-kB reporter stood at 0.131 ± 0.01 in assay [1] (setting [4]), 1.18 ± 0.087 in assay [1] (agonist: LPS 0.1 ug/mL) and 1.31 ± 0.13 in assay [1] (agonist: MPLA […]). The IRF reporter in assay [2] (agonist: 3'3'-cGAMP 10 ug/mL) turned out to be 0.947 ± 0.04; in assay [2] (agonist: LPS 0.1 ug/mL) it was 1.3 ± 0.14; in assay [2] (agonist: MPLA […]), 1.49 ± 0.2. Besides, the viability score in assay [3] was 0.939 (active).

As to `Cc1cc(Cl)ccc1NC(=O)c1ccc(CN2CCN(c3ccccc3)CC2)cc1`, the NF-kB reporter in assay [1] (setting [4]) came to 0.684 ± 0.053; in assay [1] (agonist: LPS 0.1 ug/mL) it was 0.999 ± 0.07; in assay [1] (agonist: MPLA […]) it was 0.978 ± 0.085. The IRF reporter in assay [2] (agonist: 3'3'-cGAMP 10 ug/mL) amounted to 0.803 ± 0.037; in assay [2] (agonist: LPS 0.1 ug/mL), 1.07 ± 0.069; in assay [2] (agonist: MPLA […]), 1.2 ± 0.11. Moreover, in assay [3], the viability score was 1.02 (active).

`O=C(c1ccc(Cl)cc1)c1ccc(N2CCCCC2)c([N+](=O)[O-])c1`: the NF-kB reporter in assay [1] (setting [4]) turned out to be 1 ± 0.17; in assay [1] (agonist: LPS 0.1 ug/mL) it was 1.11 ± 0.15; in assay [1] (agonist: MPLA […]), 1.01 ± 0.097. Further, the IRF reporter in assay [2] (agonist: 3'3'-cGAMP 10 ug/mL) came to 0.957 ± 0.064; in assay [2] (agonist: LPS 0.1 ug/mL), 1.27 ± 0.27; in assay [2] (agonist: MPLA […]) it was 1.33 ± 0.27. Besides, in assay [3], the viability score was 0.998 (active).

Take `CN1C(=O)C(=NNC(=O)COc2cccc(Br)c2)c2ccccc21`: the figures for the NF-kB reporter in assay [1] (setting [4]), in assay [1] (agonist: LPS 0.1 ug/mL) and in assay [1] (agonist: MPLA […]) were 0.895 ± 0.06, 0.978 ± 0.082 and 0.896 ± 0.054, respectively. For the same molecule, the IRF reporter in assay [2] (agonist: 3'3'-cGAMP 10 ug/mL) came to 0.954 ± 0.033; in assay [2] (agonist: LPS 0.1 ug/mL), 1.48 ± 0.16; in assay [2] (agonist: MPLA […]), 1.16 ± 0.12. Also, the viability score in assay [3] was 1.01 (active).

Take `COc1ccccc1OCCOCCOc1cccc(Br)c1`: the NF-kB reporter stood at 0.883 ± 0.14 in assay [1] (setting [4]), 1.05 ± 0.12 in assay [1] (agonist: LPS 0.1 ug/mL) and 0.945 ± 0.087 in assay [1] (agonist: MPLA […]). For the same molecule, the figures for the IRF reporter in assay [2] (agonist: 3'3'-cGAMP 10 ug/mL), in assay [2] (agonist: LPS 0.1 ug/mL) and in assay [2] (agonist: MPLA […]) were 1.05 ± 0.044, 1.27 ± 0.29 and 1.36 ± 0.24, respectively. Besides, the viability score in assay [3] is 0.802 (active).

In the case of `C1N2CN3CN1CN(C2)C3`, the NF-kB reporter in assay [1] (setting [4]) came out at 1.07 ± 0.085; in assay [1] (agonist: LPS 0.1 ug/mL) it was 1.04 ± 0.054; in assay [1] (agonist: MPLA […]) it was 1.03 ± 0.033. In addition, the IRF reporter in assay [2] (agonist: 3'3'-cGAMP 10 ug/mL) was found to be 0.961 ± 0.055; in assay [2] (agonist: LPS 0.1 ug/mL), 0.958 ± 0.092; in assay [2] (agonist: MPLA […]) it was 0.949 ± 0.076. Moreover, in assay [3], the viability score was 1 (active).
